Experimental data published in the supplement of paper PMC10981050.
Where “and” joins values, the source holds several entries; their conditions need not be identical. Equal values may be shown once. Where a name gives a salt, the structure may show the parent alone.

What was measured:
Assay in all cases: cell viability relative to vehicle control; higher = less cytotoxic
Conditions in all cases: 10 µM
[1] = system: K562
Summary of the method: (§1)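 Four leukaemia lines, as CRISPR-edited mutant clones and isogenic wild-type clones, were tested against Selleck bioactive, kinase and epigenetic probe libraries after removal of identity-inconsistent compounds. Cells were exposed to a single 10 µM dose for 48 h, and CellTiter-Glo luminescence was then read. Viability was calculated relative to the on-plate vehicle control.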

[2] = system: MARIMO
Summary of the method: as §1

[3] = system: MOLM14
Summary of the method: as §1

[4] = system: OCI-AML2
Summary of the method: as §1

| SMILES | cell viability ([1]; SRSF2 genotype: SRSF2 P95H/wt) | cell viability ([1]; SRSF2 genotype: SRSF2 wt/wt) [%] | cell viability ([2]; SRSF2 genotype: SRSF2 P95H/wt) [%] | cell viability ([2]; SRSF2 genotype: SRSF2 wt/wt) [%] | cell viability ([3]; SRSF2 genotype: SRSF2 P95H/wt) [%] | cell viability ([3]; SRSF2 genotype: SRSF2 wt/wt) [%] | cell viability ([4]; SRSF2 genotype: P95H/wt) [%] | cell viability ([4]; SRSF2 genotype: wt/wt) [%] |
| --- | --- | --- | --- | --- | --- | --- | --- | --- |
| C=CC(=O)Nc1cccc(Sc2nc(Nc3ccc(N4CCN(C)CC4)cc3)ncc2Cl)c1 | 12.7% and 13.8% | 13.8 | 0.51 | 9.17 | 0.08 | 0.12 | 0.11 | 0.45 |
| CN(C)CCCC1(c2ccc(F)cc2)OCc2cc(C#N)ccc21 (stereo not drawn) [Citalopram HBr] | 98.3% and 92.9% | 92.5 | 94.2 | 108 | 91.5 | 101 | 90.8 | 97.9 |
| CN(C)C(=O)COC(=O)Cc1ccc(OC(=O)c2ccc(NC(=N)N)cc2)cc1 [Camostat Mesilate (FOY-305)] | 100% and 101% | 96.3 | 108 | 98.4 | 106 | 98.8 | 100 | 99.6 |
| COc1ccc(C2CNC(=O)C2)cc1OC1CCCC1 (stereo not drawn) [S-(+)-Rolipram] | 94.7% and 105% | 102 | 102 | 110 | 99.8 | 108 | 96.7 | 103 |
| CCOc1ccccc1N=Nc1c(C)[nH]n(-c2nc(-c3ccccc3)cs2)c1=O | 95.7% and 103% | 91.9 | 101 | 96.5 | 97.8 | 95.9 | 108 | 97.2 |
| OC(CN1CCN(c2cccc(Cl)c2)CC1)C(c1ccccc1)c1ccccc1 (stereo not drawn) | 84.9% and 91.9% | 91.3 | 84.2 | 90.6 | 86.9 | 94.5 | 86.9 | 89.1 |
| CCCCC1=NC2(CCCC2)C(=O)N1Cc1ccc(-c2ccccc2-c2nnn[nH]2)cc1 [Irbesartan (Avapro)] | 85.5% and 88.8% | 86.3 | 88.7 | 101 | 90 | 85.5 | 95.7 | 94.1 |
| Cc1cc(C)cc(NC(=O)Cc2ccc(OC(C)(C)C(=O)O)cc2)c1 [Efaproxiral sodium] | 102% and 99.1% | 99.9 | 109 | 119 | 110 | 103 | 106 | 116 |
| N=C1CCCN1Cc1[nH]c(=O)[nH]c(=O)c1Cl [Tipiracil hydrochloride] | 101% and 109% | 104 | 109 | 112 | 110 | 105 | 102 | 94.7 |
| COc1cc2c(c(O)c1OC)-c1c(cc(OC)c(OC)c1OC)C[C@@H](C)[C@@H](C)C2 [Schisanhenol] | 96.7% and 100% | 97.1 | 100 | 107 | 90.3 | 96.8 | 91.7 | 102 |
| CO[C@H]1C[C@@H]2CC[C@@H](C)[C@@](O)(O2)C(=O)C(=O)N2CCCC[C@H]2C(=O)O[C@H]([C@H](C)C[C@@H]2CC[C@@H](OCCO)[C@H](OC)C2)CC(=O)[C@H](C)/C=C(\C)[C@@H](O)[C@@H](OC)C(=O)[C@H](C)C[C@H](C)/C=C/C=C/C=C/1C [Everolimus (RAD001)] | 59.9% and 63.6% | 70.4 | 73.8 | 71.6 | 57.4 | 51.4 | 60 | 61.6 |
| C1=N/C2=N/c3ccc(OCCN4CCCC4)c(c3)COC/C=C/COCc3cccc(c3)C(=C1)N2 [Pacritinib (SB1518)] | 3.78% and 2.31% | 4.47 | 0.41 | 0.42 | 0.21 | 0.25 | 0.2 | 0.32 |
| OCc1ccc(-c2ccc(-c3ccc(CO)s3)o2)s1 | 56.7% and 54.9% | 7.66 | 63.2 | 66 | 11.3 | 8.82 | 9.11 | 18.3 |
| COc1ccc(/C=C/c2cc(OC)cc(=O)o2)cc1 [Yangonin] | 108% and 102% | 104 | 97.7 | 99.3 | 115 | 114 | 94.1 | 98.2 |
| NC(=O)N1c2ccccc2CC(=O)c2ccccc21 [Oxcarbazepine] | 89% and 97.3% | 94.8 | 85.3 | 99.1 | 73.4 | 92.3 | 86 | 86.9 |
| CC1=C[C@]2(O)O[C@@]3(CC2=C(C)C)[C@@H](C)CC[C@@H]13 [Curcumenol] | 106% and 103% | 99.5 | 96.5 | 109 | 102 | 99 | 88.6 | 99 |
| COCCCC/C(=N\OCCN)c1ccc(C(F)(F)F)cc1 [Fluvoxamine maleate] | 94.3% and 95.6% | 98.9 | 80.8 | 91.5 | 87.8 | 98 | 93.9 | 88.2 |
| CN(C)N(C)C(=O)[C@@]1(Cc2ccccc2)CCCN(C(=O)[C@@H](Cc2c[nH]c3ccccc23)NC(=O)C(C)(C)N)C1 [Anamorelin] | 82.4% and 78.3% | 80.7 | 70.5 | 74.3 | 76.5 | 78.8 | 69.2 | 68.2 |
| OCCOCCN1CCN(C2=Nc3ccccc3Sc3ccccc32)CC1 [Quetiapine fumarate (Seroquel)] | 91.1% and 95.4% | 96.3 | 85.8 | 95.8 | 90 | 94.9 | 74.6 | 87 |
| C[C@H]1[C@H](C)CC[C@]2(C(=O)O)CC[C@]3(C)C(=CC[C@@H]4[C@@]5(C)CC[C@H](O)C(C)(C)[C@@H]5CC[C@]43C)[C@H]12 [Ursolic acid (Malol)] | 96.5% and 93.7% | 90.6 | 87.2 | 102 | 98.2 | 97 | 81.4 | 92.8 |
| CC[C@H]1OC(=O)[C@H](C)[C@@H](O[C@H]2C[C@@](C)(OC)[C@@H](O)[C@H](C)O2)[C@H](C)[C@@H](O[C@@H]2O[C@H](C)C[C@H](N(C)C)[C@H]2O)[C@](C)(OC)C[C@@H](C)C(=O)[C@H](C)[C@@H](O)[C@]1(C)O [Clarithromycin (Biaxin, Klacid)] | 105% and 111% | 107 | 99 | 102 | 99.6 | 104 | 108 | 91.7 |
